Data reported in PubChem BioAssay (NCATS).
Records with an inconclusive call do not appear. Active and inactive are the calls of the source. Calls follow the shape of the dose curve; as a rule, active = well fitted inhibition curve with a large enough effect; inconclusive = small, poorly fitted or top-dose-only effect; inactive = flat fitted curve, though single readings scatter. Numbered stars: 1 amine (or outer) side, 2 acyl side, 3 side chain; on linkers, the order of the positions; unused ones are H or OH. Bridge positions count the residues as written; N and C are the ends. Square brackets hold non-standard residues; d marks the D form. Peptide text beside a SMILES is read from it. * marks the point of attachment. ξ: configuration not given here. ΔAla(Z-3-ureido) = NC(=O)N/C=C(\N)C(=O)O; ξDab(CH2SO3H) = NC(CCNCS(=O)(=O)O)C(=O)O; X2 = NC1=NC(O)CC(C(N[*:1])C(=O)[*:2])N1; X1 = NC1=NCCC(C(N[*:1])C(=O)[*:2])N1; Heptanoyl(6-Me) = CC(C)CCCCC(=O)*; ξβ3hOrn = NCCCC(N)CC(=O)*; Orn = NCCC[CH](N)C(=O)O; Dab = NCC[CH](N)C(=O)O; Dap = NC[CH](N)C(=O)O

The compounds below were run on DFO2036 (assay: qHTS profiling for inhibitors of Plasmodium falciparum proliferation (AID 504749; also: nearly all actives have a fitted effect of over 60% in size;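 as to activity, negative = inhibition: 0% = DMSO vehicle and full inhibition = artemisinin control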)). Conditions: P. falciparum in erythrocytes, SYBR Green DNA, 72 h; series mostly up to 28.7 µM; activity, negative = inhibition: at the top concentration.
Source text: NIH National Institute of Allergy and Infectious Diseases [NIAID] NIH Chemical Genomics Center [NCGC] MLPCN Grant: None Assay Provider: Xinzhuan Su, NIAID NCGC Assay Overview: Plasmodium falciparum is a virulent malarial parasite that kills 1-2 million people worldwide each year. Transmitted by mosquitoes, the sporozoite form of the parasite enters the blood stream to infect hepatocytes, where they become merozoites that infect red blood cells (erythrocytes). Within erythrocytes, merozoites begin a […] cycle of growth and division, after which the parasite is released to infect new red blood cells. Gametocytes, which form within erythrocytes as well, circulate in the bloodstream and are ingested by the mosquito, thereby completing the life cycle. To profile malarial isolates for differential chemical responses and to identify inhibitors of malarial growth, an assay that measures P. falciparum growth and replication within erythrocytes was employed. This assay uses a DNA binding fluorescent dye (SYBR Green) to detect parasite DNA following cell lysis. Because mature erythrocytes lack DNA, only Plasmodium-derived DNA is detected.
NCGC Assay Protocol Summary: The SYBR Green viability assay was adapted from a method described previously (Plouffe et al., 2008). For screening 3 ul culture medium was dispensed into 1536 well black clear bottom plates (Aurora Biotechnologies) using a Multidrop Combi (Thermo Fisher Scientific Inc.), 23 nL compounds in DMSO were added by a pin tool (Kalypsys), and 5 ul of erythrocytes infected with P. falciparum (0.3% parasitemia, 2.5% hematocrit final concentration) were added. The plates were incubated at 37 C in a humidified incubator in 5% CO2 for 72 h, and 2 ul lysis buffer (20 mM Tris HCl, 10 mM EDTA, 0.16% saponin, 1.6% triton X, 10X SYBR Green I supplied as 10,000X […] by Invitrogen) was added to each well. The plates were mixed for 25 sec with gentle shaking and incubated overnight at room temperature in the dark. The following morning, fluorescence intensity at 485(14) nm excitation and 535(25) nm emission wavelengths was measured on an EnVision (Perkin Elmer) plate reader. Plate reads were normalized relative to the control inhibitor (0.29 uM artemisinin) and vehicle (DMSO) wells present on each plate and then corrected by an algorithm using vehicle-only control plates at the beginning and end of the compound plate stack.
Potency is read from the fitted curve at half-maximal effect.

| SMILES | activity, negative = inhibition | Potency |
| --- | --- | --- |
| CCC1NC(=O)C(NC(=O)c2ncccc2O)C(C)OC(=O)C(c2ccccc2)NC(=O)C2CC(=O)CCN2C(=O)C(Cc2ccccc2)N(C)C(=O)C2CCCN2C1=O (stereo not drawn) | -24.8% (inactive) | – |
| NCCCC(N)CC(=O)NCC1NC(=O)C(CO)NC(=O)C(N)CNC(=O)C(C2CCN=C(N)N2)NC(=O)/C(=C/NC(N)=O)NC1=O (stereo not drawn) (H-[Dap]S[Dap](ξβ3hOrn)[ΔAla(Z-3-ureido)][X1]; lactam 1-C; configuration not given here) | 13% (inactive) | – |
| COc1ccc(-c2nc3ccc(C4=C(C)CC(=O)NN4)cc3[nH]2)cc1 | -13.2% (inactive) | – |
| CCOC(=O)C(CS)NCCN[C@@H](CS)C(=O)OCC (stereo partly drawn) | 7.35% (inactive) | – |
| O=C(O)c1ccccc1-c1c2cc(Br)c(=O)c(Br)c-2oc2c(Br)c(O)c(Br)cc12 | 7.32% (inactive) | – |
| CCC(Oc1ccccc1)C(=O)NC1C(=O)N2C1SC(C)(C)C2C(=O)O (stereo not drawn) | 5.74% (inactive) | – |
| CC1(C)C(/C=C/C=C/C=C/C=C2\N(CCCCS(=O)(=O)O)c3ccc4ccccc4c3C2(C)C)=[N+](CCCCS(=O)(=O)[O-])c2ccc3ccccc3c21 | -0.293% (inactive) | – |
| NC(=O)CCC1NC(=O)C(Cc2ccccc2)NC(=O)C(Cc2ccc(O)cc2)NC(=O)CCSSCC(C(=O)N2CCCC2C(=O)NC(CCCN=C(N)N)C(=O)NCC(N)=O)NC(=O)C(CC(N)=O)NC1=O (stereo not drawn) | 3.33% (inactive) | – |
| C=CC1=C(C(=O)O)N2C(=O)[C@@H](NC(=O)C(N=O)c3csc(N)n3)[C@H]2SC1 (stereo partly drawn) | 12.7% (inactive) | – |
| CC(C)CC(NC(=O)C(COC(C)(C)C)NC(=O)C(Cc1ccc(O)cc1)NC(=O)C(CO)NC(=O)C(Cc1c[nH]c2ccccc12)NC(=O)C(Cc1cnc[nH]1)NC(=O)C1CCC(=O)N1)C(=O)NC(CCCN=C(N)N)C(=O)N1CCCC1C(=O)NNC(N)=O (stereo not drawn) | -1.85% (inactive) | – |
| CCC(C)C1NC(=O)C(CCNCS(=O)(=O)O)NC(=O)C(NC(=O)C(CCNCS(=O)(=O)O)NC(=O)C(NC(=O)C(CCNCS(=O)(=O)O)NC(=O)CCCCC(C)C)C(C)O)CCNC(=O)C(C(C)O)NC(=O)C(CCNCS(=O)(=O)O)NC(=O)C(CCNCS(=O)(=O)O)NC(=O)C(C(C)CC)NC1=O (stereo not drawn) ({Heptanoyl(6-Me)}-[ξDab(CH2SO3H)]T[ξDab(CH2SO3H)][Dab][ξDab(CH2SO3H)]II[ξDab(CH2SO3H)][ξDab(CH2SO3H)]T; lactam 4-C; configuration not given here) | 6.36% (inactive) | – |
| CC(C)C[C@H](NC(=O)[C@@H](Cc1c[nH]c2ccccc12)NC(=O)[C@@H](Cc1ccc(O)cc1)NC(=O)[C@@H](CO)NC(=O)[C@@H](Cc1c[nH]c2ccccc12)NC(=O)C(Cc1cnc[nH]1)NC(=O)C1CCC(=O)N1)C(=O)N[C@@H](CCCN=C(N)N)C(=O)N1CCC[C@@H]1C(=O)NCC(N)=O (stereo partly drawn) | 2.24% (inactive) | – |
| O=C1/C(=C\c2cccs2)CCC/C1=C/c1cccs1 | 18.2% (inactive) | – |
| NCCCC(N)CC(=O)NC1CNC(=O)C(C2CC(O)N=C(N)N2)NC(=O)/C(=C/NC(N)=O)NC(=O)C(CO)NC(=O)C(CO)NC1=O (stereo not drawn) (ξβ3hOrn-[Dap]SS[ΔAla(Z-3-ureido)][X2]; lactam 1-C; configuration not given here) | 2.15% (inactive) | – |
| CC(C)C(NC(=O)C(CC(=O)O)NC(=O)C(CCCCN)NC(=O)C(N)CCCN=C(N)N)C(=O)NC(Cc1ccc(O)cc1)C(=O)O (stereo not drawn) (H-RKDVY-OH; configuration not given here) | 4.31% (inactive) | – |
| CC(=O)OCC(=O)[C@@]1(O)CCC2C3CCC4=CC(=O)CC[C@]4(C)C3=CC[C@@]21C (stereo partly drawn) | 1.95% (inactive) | – |
| CC(N)C(=O)NCC(=O)NC1CSSCC(C(=O)O)NC(=O)C(CO)NC(=O)C(C(C)O)NC(=O)C(Cc2ccccc2)NC(=O)C(C(C)O)NC(=O)C(CCCCN)NC(=O)C(Cc2c[nH]c3ccccc23)NC(=O)C(Cc2ccccc2)NC(=O)C(Cc2ccccc2)NC(=O)C(CC(N)=O)NC(=O)C(CCCCN)NC1=O (stereo not drawn) | 7.66% (inactive) | – |
| Cn1cc(O)nc1NC(=O)Nc1cccc(Cl)c1 | -29.5% (inactive) | – |
| CCC(C)C1NC(=O)C(Cc2ccc(O)cc2)NC(=O)C(N)CSSCC(C(=O)N2CCCC2C(=O)NC(CC(C)C)C(=O)NCC(N)=O)NC(=O)C(CC(N)=O)NC(=O)C(CCC(N)=O)NC1=O (stereo not drawn) | 2.71% (inactive) | – |
| CNCC(=O)NC(CCCN=C(N)N)C(=O)NC(C(=O)NC(Cc1ccc(O)cc1)C(=O)NC(C(=O)NC(Cc1cnc[nH]1)C(=O)N1CCCC1C(=O)NC(C)C(=O)O)C(C)C)C(C)C (stereo not drawn) | 5.07% (inactive) | – |
| CC(=O)OCC1=C(C(=O)O)N2C(=O)C(NC(=O)Cc3ccccc3)C2SC1 (stereo not drawn) | 6.46% (inactive) | – |
| O=C(OCC1OC(OC(=O)c2cc(O)c(O)c(OC(=O)c3cc(O)c(O)c(O)c3)c2)[C@@H](OC(=O)c2cc(O)c(O)c(OC(=O)c3cc(O)c(O)c(O)c3)c2)C(OC(=O)c2cc(O)c(O)c(OC(=O)c3cc(O)c(O)c(O)c3)c2)C1OC(=O)c1cc(O)c(O)c(OC(=O)c2cc(O)c(O)c(O)c2)c1)c1cc(O)c(O)c(OC(=O)c2cc(O)c(O)c(O)c2)c1 (stereo partly drawn) | – | 2240 nM (active) |
| CC(C)CC1NC(=O)C(CCCN)NC(=O)C(C(C)C)NC(=O)C2CCCN2C(=O)C(Cc2ccccc2)NC(=O)C(CC(C)C)NC(=O)C(CCCN)NC(=O)C(C(C)C)NC(=O)C2CCCN2C(=O)C(Cc2ccccc2)NC1=O (stereo not drawn) (cyclo(FPV[Orn]LFPV[Orn]L); configuration not given here) | – | 2.8 nM (active) |
